# Screening results deposited in PubChem by National Center for Advancing Translational Sciences (NCATS).
# ELG1 genotox: inducers of genotoxicity in HEK293T ELG1-luciferase cells | HEK293T ELG1-luciferase reporter, luminescence, 16 h | Potency, µM (highest dose often 46 µM), without a hit: at the top dose activity change, positive = activation, usual class: activators | 1.3% of 330,000 active | AID 504466; note: % of control where 0% means no effect; nearly all actives have a fitted effect of over 60% in size
#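 Reporter readout depends on ELG1 protein level, which increases with genetic stress. After 16 hr compound exposure at 37 °C, luciferase activity was quantified using ONE-Glo.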
# AT treatment: potential ataxia-telangiectasia treatment; Potency, µM (doses to about 57.5 µM), for inactives: at the highest dose activation, most hits filed as activators; F2112 A-T fibroblasts, KAP-1 phosphorylation AlphaLISA; neocarzinostatin DNA damage 30 min before lysis; 0.19% of 320,000 active; note: % of control where 0% means no effect; nearly all actives have a fitted effect of over 45% in size
#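 ATM-like activity read as KAP-1 phosphorylation via AlphaLISA donor/acceptor antibody pairs after lysis and 6 hr at 25C. Cells were ATM-null patient fibroblasts (F2112, hTERT), dosed 60 min, then exposed to the DSB inducer NCS for 30 min.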
# ELG1 DNA repair: inhibitors of ELG1-dependent DNA repair in HEK293T cells. HEK293T ELG1-luciferase reporter, luminescence, 16 h; DNA damage induced by 5-fluorouridine. Potency, µM (top dose mostly 46.1 µM), without a hit: at the top dose activity change, negative = inhibition, actives largely listed as inhibitors. 2.3% of 330,000 active. AID 504467; note: % is set by controls: 0 for no effect and ±100 for the full control effect; nearly all actives have a fitted effect of over 55% in size
#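 5-Fluorouridine DNA damage + compound/DMSO, 2,000 cells/well, 16 h, 37 °C/5% CO2. ONE-Glo, 30 min RT, luminescence. Readout = decrease in reporter signal.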
# MCF10A rereplic: DNA re-replication induction in MCF 10a cells; MCF 10A DNA re-replication, Hoechst nuclear intensity, 48 h; Potency, µM (titrated, usually from 46.1 µM), for inactives: top-dose activity, positive = re-replication, usual class: activators; 2.9% of 350,000 active; AID 624296; note: % of control where 0% means no effect; nearly all actives have a fitted effect of over 50% in size
# p53 reactivator: restores transcriptional activity of mutant p53. H1299 p53-A138V BP100-luciferase reporter, luminescence, 24 h. Potency, µM (doses to about 92.2 µM), for the others: at the highest dose activity change, positive = activation, usual class: activators. 0.063% of 320,000 active. AID 504706; note: % of control where 0% means no effect; nearly all actives have a fitted effect of over 45% in size
#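 H1299 (p53-null), stable ts p53-A138V + BP100-Luc; 1000 cells/well, Opti-MEM/10% FBS; cpd 4 pt, 1:5; 24 h, 37 deg C, 5% CO2; detection reagent 10 min RT; luminescence.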
# SW480 rereplic: inducers of DNA re-replication in SW480 colon cancer cells. 1.8% of 340,000 active. AID 624297. Potency, µM (titrated, usually from 46.1 µM), inactives show at the top dose re-replication activation, most hits filed as activators. SW480 DNA re-replication, Hoechst DNA content imaging, 48 h; note: % of control where 0% means no effect; nearly all actives have a fitted effect of over 55% in size
#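 Image-based DNA-content assay: after two days of treatment, nuclei were labelled with the DNA dye Hoechst and imaged, and hits were compounds raising the count of nuclei showing high fluorescence intensity.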
# Numbers without * were called inactive; ? = inconclusive; · = no result given; [ ] = dose if it differs, or a comment. An excerpt weighted towards active compounds, which were near 7.1% of everything screened. Calls come from the whole dose curve; as a rule, active = well fitted curve in the direction sought with a large enough effect; inconclusive = small, poorly fitted or top-dose-only effect, or another doubt; inactive = no such curve, though single readings can be large; an effect the other way counts as inactive or inconclusive. Potency is the fitted concentration of half-maximal effect.
SMILES,ELG1 genotox,AT treatment,ELG1 DNA repair,MCF10A rereplic,p53 reactivator,SW480 rereplic
CC1=NN(C(=O)COc2cc(C)ccc2C(C)C)C(O)(c2ccccc2)C1 (stereo unspecified),-6%,8%,21µM*,?,1%,12%
CCOc1cc(N2CCOCC2)c(OCC)cc1NC(=O)COc1cccc(CC)c1,-7%,1%,23µM*,1%,-10%,-6%
O=C(COC(=O)c1cc(S(=O)(=O)N2CCCC2)ccc1O)NCCc1ccccc1,2%,5%,0%,-5%,8%,-3%
CCOc1ccccc1N1C(=O)CC(Sc2n[nH]c(-c3ccccc3)n2)C1=O (stereo unspecified),0%,-4%,4%,15µM*,24%,?
COc1ccc(C)cc1-n1cnnn1,1%,-5%,4%,-1%,-1%,6%
O=C(CS(=O)(=O)c1ccccc1Cl)N1CCOCC1,1%,7%,10%,-1%,6%,9%
COc1ccc(C(CC(=O)O)NS(=O)(=O)c2ccc3c(c2)NC(=O)CO3)cc1 (stereo unspecified),2%,-15%,5%,1%,1%,-18%
NC(=S)N/N=C/c1ccc(-c2ccccc2)o1,9%,1%,-2%,0.73µM*,17%,22%
O=C(Nc1ccccc1)N1CCc2ccccc2C1,15%,·,?,7%,?,3%
Cc1ccnc(NC(=O)CN2C(=O)NC(C)(c3ccc4ccccc4c3)C2=O)c1 (stereo unspecified),?,-3%,0%,2%,-7%,-1%
CCCOc1cccc(C(=O)Nc2ccc3c(c2)OCCO3)c1,2.3µM*,7%,?,9%,24%,-4%
N#Cc1ccccc1NC(=O)CN1CCN(c2ccccn2)CC1,4%,-3%,-1%,13%,-4%,-3%
Cc1ccc(NC(=O)/C(Cl)=C\c2ccccc2)cc1,-5%,-3%,0%,3%,9%,-4%
CC(=O)Nc1ccc(S(=O)(=O)Oc2ccccc2N2CCCCC2)cc1,-5%,3%,8.2µM*,?,-5%,?
COc1cc(/C=C/C(=O)O[C@H]2[C@H](O[C@@H]3O[C@@H](C)[C@H](O)[C@@H](O)[C@H]3O)[C@@H](O)[C@H](OCCc3ccc(O)c(OC)c3)O[C@@H]2CO)ccc1O,4%,-2%,?,7%,-4%,-12%
COc1ccc(-c2nnn3c2nc(NCc2ccccc2)c2ccccc23)cc1,5%,3%,?,1.6µM*,-1%,?
Cn1cnc([N+](=O)[O-])c1Sc1nc(N)nc2c1ncn2C1CC(O)C(CO)O1 (stereo unspecified),·,·,·,2.1µM*,·,7.3µM*
CC(C)(C)NC(=O)CSc1nc(Cc2ccccc2)nc2ccccc12,-7%,5%,?,0.65µM*,-44%,2%
Cc1ccnc(NCc2c(O)ccc3ccccc23)c1,0%,0%,-11%,-2%,?,-10%
CC(C)c1cccc(C(C)C)c1NC(=O)CN1CCCC1,1%,-7%,?,-2%,-1%,-12%
COc1cc(OC)c(OC)cc1/C=N/NC(=O)CCc1c(C)n[nH]c1C,-2%,-9%,?,2%,-2%,12%
Cc1[nH]nc(-c2ccc(OCc3cnn(-c4ccccc4)c3)c(C)c2O)c1Oc1ccccc1,7%,-6%,-16%,16µM*,-9%,?
Cc1c(C(=O)N2CCN(C(c3ccccc3)c3ccccc3)CC2)oc2ccccc12,3%,-3%,17%,11%,-1%,0%
COc1ccc(C=C2c3ccccc3C(=O)c3ccccc32)c(OC)c1,?,-23%,23µM*,·,5%,·
COCCCNC(=O)CC1C[C@H](C(=O)N2CCOCC2)[C@@]2(CCC3CCCC3)c3[nH]c4ccc(OC)cc4c3CCN2C1=O (stereo partly specified),15%,-4%,3%,-37%,1%,6%
SMILES,ELG1 genotox,AT treatment,ELG1 DNA repair,MCF10A rereplic,p53 reactivator,SW480 rereplic
CCn1c(CSCc2ccc(F)cc2)nnc1SCC(=O)N1CCN(c2ccccc2)CC1,-5%,-5%,13µM*,9%,3%,?
CCOc1ccc(N=C2SCCCN2C(=O)c2c(CC)noc2C)cc1,3%,7%,5%,3%,13%,-4%
COc1ccc(-n2c(C)c([N+](=O)[O-])c3ccc(O)c(CN4CCCCC4)c32)cc1,-17%,·,10µM*,?,-1%,?
CCCc1ccc(OCC(=O)Nc2cc(S(=O)(=O)CC)ccc2O)cc1,-6%,-1%,0%,15%,1%,?
O=C(NCc1cn(-c2ccccc2)nc1-c1ccccc1)c1cc([N+](=O)[O-])cc([N+](=O)[O-])c1,0%,-4%,-13%,0%,-6%,15%
O=C(NC1CCCCCC1)c1cc2c(=O)n3ccccc3nc2s1,20%,26%,?,21µM*,6%,18µM*
CCc1c(C)[nH]n(-c2nc(-c3ccccc3)cs2)c1=O,4%,-2%,6%,14%,22%,11%
CN(C)CCCN(Cc1cc2cc3c(cc2[nH]c1=O)OCO3)C(=S)Nc1cccc(Cl)c1,12%,0%,-1%,16µM*,?,?
CC1(C)Cc2c(c(-c3ccco3)nc3sc4c(NCC5CCCO5)ncnc4c23)CO1 (stereo unspecified),2%,-8%,7.3µM*,23µM*,-19%,?
COc1ccc(C(=O)Nc2ccc3c(c2)nc(CCNC(C)=O)n3C)cc1,18µM*,·,?,-18%,?,-4%
COc1ccc(Cc2nc3ccc(C(=O)N(C)CCc4cnn(C)c4)cc3o2)cc1OC,0%,-3%,?,9%,·,-4%
O=C(Nc1cccc(C(F)(F)F)c1)Nc1ccc(N2CCCC2)c(S(=O)(=O)Nc2ccccc2Cl)c1,-3%,5%,?,4.6µM*,4%,?
CCc1ccc2c(c1)C1(NN=C(c3ccc(C)cc3)S1)C(=O)N2 (stereo unspecified),?,-4%,?,6.5µM*,?,?
COc1ccc(NC(=O)N(C)C[C@H]2Oc3ccc(NS(=O)(=O)c4c(C)noc4C)cc3C(=O)N([C@H](C)CO)C[C@@H]2C)cc1,6%,6%,4%,1%,-3%,15%[9.22 µM]
O=C(CSc1ccc(-c2cccnc2)nn1)Nc1ccccc1,-8%,17%,-23%,1%,-12%,-29%
CCOc1ccc(C(=O)NCC(=O)OCC(=O)N(C)CC(=O)Nc2ccccc2CC)cc1OCC,·,·,·,-4%,·,-4%
CN(C)c1oc(/C=C/c2ccccc2)nc1C#N,?,?,?,?,?,15µM*
